The panel holds about 83,000 compounds, 20% with a hit somewhere; the sample as a whole holds those more often.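 Assay: single dose, 48 h. Readout: percent growth (0 = no net growth; negative = cell death). Active: <10.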 Values without a mark were called inactive. Activity calls are given as the source filed them.
How the values were obtained:
Assay in all cases: NCI-60 one-dose screen, 48 h (100 = growth as untreated, 0 = no growth, -100 = all killed)
Conditions in all cases: 10 µM unless noted
[1] = test system: NCI-H23 lung
[2] = test system: NCI-H226 lung
[3] = test system: NCI-H322M lung
[4] = test system: HOP-62 NSCLC
[5] = test system: NCI-H460 lung
[6] = test system: HOP-92 NSCLC
[7] = test system: NCI-H522 lung
[8] = test system: A549/ATCC NSCLC
[9] = test system: 786-0 renal
[10] = test system: COLO 205 colon
[11] = test system: DU-145 prostate
[12] = test system: K-562 leukemia
[13] = test system: MALME-3M melanoma
[14] = test system: MDA-MB-231 breast
[15] = test system: RXF 393 renal
[16] = test system: SF-539 CNS
[17] = test system: UACC-257 melanoma
[18] = test system: M14 melanoma
[19] = test system: SF-268 CNS
[20] = test system: SF-295 CNS

| SMILES | growth [1] | growth [2] | growth [3] | growth [4] | growth [5] | growth [6] | growth [7] | growth [8] | growth [9] | growth [10] | growth [11] | growth [12] | growth [13] | growth [14] | growth [15] | growth [16] | growth [17] | growth [18] | growth [19] | growth [20] |
| --- | --- | --- | --- | --- | --- | --- | --- | --- | --- | --- | --- | --- | --- | --- | --- | --- | --- | --- | --- | --- |
| NC(=O)[C@@H]1CC2CCC1C2 (stereo partly drawn) | 113% | 103% | 110% | 103% | 97.2% | 71.1% | 108% | 110% | 101% | 107% | 50.4% | 45.5% | 101% | 123% | 110% | 91.9% | 111% | 118% |  |  |
| O=C(/C=C\c1ccc2c(c1)OCO2)/C=C/c1ccc2c(c1)OCO2 | 84.8% | 67.7% | 99.2% | 91.4% | 99.1% | 87.8% | 97.4% | 92.9% | 64.6% | 110% | 90.7% | 4.27% (active) | 98.2% |  | 85% | 26.2% | 98.2% | 40% | 93.3% | 89.7% |
| NS(=O)(=O)c1ccc(CCNC(=O)/C=C/c2ccc(Cl)cc2)cc1 | 107% | 107% | 107% | 97.5% | 98% | 100% | 89.8% | 95.9% | 102% | 110% | 99.5% | 90.4% | 90.4% | 98.4% | 122% | 101% | 104% | 99.2% | 95.6% |  |
| Fc1cccc(-c2[nH]nc3nc(Nc4cccnc4)sc23)c1 | 43.3% | 70.8% | 65.1% | 55.4% | 21.2% | 86.4% | 16% | 37.8% | 53.6% | 15.7% | 29.4% | 21% |  | 78.2% | 44.5% | 24% | 72.4% | 45.5% | 60.6% | 27.4% |
| CCN(CC)CCCCCNc1cc(OC(=O)c2ccccc2)cc2cccnc12 | 92% | 118% | 102% | 98.7% | 163% | 99.1% | 124% | 122% | 100% | 17.3% | 111% | 23.8% | 95.3% | 88.2% |  | 150% | 120% | 101% | 93.2% | 110% |
| COc1ccc(/C=C2\N=C(c3ccccc3)N(c3cc(OC)c(OC)cc3C(=O)N3N=C(C)CC3=O)C2=O)cc1 | 102% | 90.1% | 118% | 97% | 94.4% | 78.2% | 82.6% | 104% | 98.9% | 112% | 95.2% | 81.5% | 126% | 87.4% | 93.5% | 94.6% | 128% | 97.9% | 91.4% |  |
| Cc1[c-]onc1C.Cc1[c-]onc1C.[Ag].[Ag].[NH-]S(=O)(=O)c1ccc(N=Nc2cc(N=Nc3ccc(S([NH-])(=O)=O)cc3)c3c(NC(=O)C(Cl)Cl)cccc3c2OC(=O)C(Cl)Cl)cc1 | 94.8% | 94.8% | 96% | 84.7% | 57.3% | 6.01% (active) | -85.7% (active) | 80.5% | 104% | -46.9% (active) | 70.5% | 59.7% | 7.7% (active) | 45.8% | 89.2% | 92.8% | 78.5% | 103% | 84.5% |  |
| COC(=O)c1cc(=O)nc(N/N=C/c2ccc(C)cc2)s1 | 107% | 98.5% | 108% | 98.6% | 106% | 66.4% | 91.9% | 101% | 103% | 114% | 114% | 96.1% | 94.3% | 113% | 111% | 102% | 97.5% | 99.1% | 104% |  |
| COc1ccc2nc(-c3c(-c4ccccc4)nc4ncccn34)[nH]c2c1 | 105% | 106% | 105% | 108% | 106% | 111% | 88.7% | 97.8% | 103% | 108% | 115% | 101% | 112% | 99.3% | 104% | 100% | 105% | 107% | 109% |  |
| COc1c(N)c2c(c([N+](=O)[O-])c1OC)C(=O)OC2 | 120% | 110% | 99.8% | 107% | 113% | 92.3% | 98.6% | 96.1% | 102% | 116% | 116% | 119% |  | 115% | 112% | 104% | 102% | 109% | 106% | 107% |
| Oc1ccc(Nc2ccccc2)cc1 | 86% | 92.6% | 77.7% | 104% | 92.5% | 119% | 92.2% | 111% | 97.8% | 109% | 94.6% | 79.6% | 70.7% | 52.6% |  | 64.5% | 110% | 104% | 88.2% | 82% |
| [B-][N+](CC)(CC)c1ccccc1 | 105% | 106% | 96.9% | 101% | 110% | 81.9% | 96.5% | 102% | 105% | 102% | 106% | 105% | 98.1% | 119% | 115% | 97% | 105% | 88.6% | 103% |  |
| c1ccc2c(-c3nc(-c4c[nH]c5ncccc45)cs3)c[nH]c2c1 | 97.5% | 97.9% | 91.1% | 83.2% | 115% | 65.7% | 85.2% | 100% | 93.4% | 66.3% | 112% | 106% |  | 79.9% | 116% | 99.3% | 109% | 99.8% | 111% | 119% |
| Cn1c2c(c3ccc(Cl)cc31)-n1cccc1C2=O | 95.2% | 99.3% | 85.4% | 107% | 92.9% | 81.8% | 71.3% | 75.1% | 80.9% | 90.4% | 88.6% | 107% |  | 87.5% | 91.8% | 94.7% | 106% | 109% | 92.3% | 105% |
| Cn1cc(-c2nc(-c3c[nH]c4ncccc34)cs2)c2ccccc21 | 63.4% | 85.7% | 52.6% | 92.9% | 35.8% | 42.6% | 84% | 90.6% | 90.5% | 85.9% | 99.9% | 65.5% |  | 42.9% | 84.3% | 99.9% | 95.5% | 81.1% | 99.3% | 98% |
| Cc1ccc(Nc2c(C(N)=O)cnc3ccc(S(=O)(=O)Nc4cc(C)on4)cc23)cc1 | 95.1% | 95% | 95.8% | 89.8% | 103% | 84.1% | 92.2% | 103% | 106% | 101% | 109% | 117% | 108% | 99.5% | 105% | 92.7% | 101% | 100% | 104% |  |

Reference: PubChem BioAssay (NCI)
